The text below walks through data of PubChem BioAssay (NCI).

Structures are written as SMILES. About 83,000 compounds went through this panel and 20% of them were active in at least one assay; those are over-represented in the sample as a whole.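 For each line, cells grew in 96-well plates with the test compound present at a single concentration for 48 hours.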 Unmarked numbers belong to inactive results. Active and inactive are the calls of the source. How the source made its calls: active means growth percent below 10; inactive means the rest.

Assay in all cases: NCI-60 one-dose screen, 48 h (100 = growth as untreated, 0 = no growth, -100 = all killed)
Common to all, as to conditions: 10 µM unless noted

The subject of assay [1] is NCI-H23 lung.
In assay [2] the test system is NCI-H226 lung.
Assay [3] deals with NCI-H322M lung.
The test system of assay [4] is HOP-62 NSCLC.
In assay [5] the test system is NCI-H460 lung.
Assay [6] has as its system HOP-92 NSCLC.
Assay [7] relates to NCI-H522 lung.
The test system of assay [8] is A549/ATCC NSCLC.
For assay [9], the system named is 786-0 renal.
For assay [10], the system named is COLO 205 colon.
The subject of assay [11] is DU-145 prostate.
The subject of assay [12] is K-562 leukemia.
The subject of assay [13] is MALME-3M melanoma.
Assay [14] has as its system MDA-MB-231 breast.
Assay [15] deals with RXF 393 renal.
Assay [16] concerns SF-268 CNS.
Assay [17] has as its system SF-295 CNS.
Assay [18] concerns SF-539 CNS.
Assay [19] relates to UACC-257 melanoma.
Assay [20] relates to M14 melanoma.

`C[C@]12O[C@H](C[C@]1(O)CO)n1c3ccccc3c3c4c(c5c6ccccc6n2c5c31)CNC4=O`: the growth is -58.3% (active) in assay [1]; -68.8% (active) in assay [2]; -32.1% (active) in assay [3]; -63% (active) in assay [4]; -61.3% (active) in assay [5]; -26.3% (active) in assay [6]. Moreover, the growth in [7] was -56.2% (active); in assay [8], -29.9% (active); in assay [9], -87.5% (active); in assay [10] it was -84.9% (active); in [11] it was 3.57% (active); in assay [12], 4.93% (active). Besides, the growth is -85.3% (active) in assay [13]; -44.2% (active) in assay [14]; -90.2% (active) in [15]; -45.5% (active) in assay [16]; -83.8% (active) in assay [17]; -96.6% (active) in assay [18]. Also, the growth in [19] was -77.2% (active); in assay [20], -56.4% (active).

In the case of `Cc1ccc(-c2cc3c(SCC(=O)Nc4cc(C(F)(F)F)ccc4Cl)nccn3n2)cc1`, the growth in assay [1] was 74.2%; in assay [2], 54%; in [3], 31%; in assay [4], 43.3%; in assay [5] it was 14.2%; in [6] it was 28.6%. The growth is 42.7% in assay [7]; 36% in [8]; 54.7% in [9]; 27% in [10]; 25.6% in assay [11]; -10.4% (active) in [12]. For the same compound, the growth in [13] is -69.5% (active); in assay [14], 13.4%; in assay [15], 13.5%; in assay [16], 56.5%; in [17], 38.1%; in assay [18], 53.9%. Besides, the growth in [20] is 50.6%.

Turning to `Nc1c(Cl)cccc1[N+](=O)[O-]`, the growth in assay [1] was 106%; in assay [2], 101%; in [3], 110%; in assay [4], 98.8%; in assay [5] it was 104%; in assay [6] it was 96.6%. The growth in assay [7] is 118%; in assay [8], 101%; in [9], 109%; in assay [10], 114%; in assay [11], 111%; in [12], 101%. Also, the growth in [13] is 96.7%; in assay [14], 99.3%; in assay [15], 115%; in assay [16], 105%; in assay [17] it was 107%; in assay [18], 108%. Moreover, the growth in assay [19] and in assay [20] was 108% each time.

In the case of `COc1cc2c(Oc3ccc(NC(=O)C4(C(=O)Nc5ccc(F)cc5)CC4)cc3F)ccnc2cc1OCCCN1CCOCC1`, the growth in [1] is 10.1%; in assay [2], 12.3%; in [3], -1.77% (active); in assay [4], -13.5% (active); in [5], -40.8% (active); in [6], -58.2% (active). Further, the growth in assay [7] is -57% (active); in [8], -77.1% (active); in assay [9], -75.7% (active); in assay [10] it was -71.3% (active); in assay [11], 16.4%; in assay [12], -12.1% (active). The growth in [13] was -71.6% (active); in assay [14], -60.3% (active); in assay [15], -94.5% (active); in assay [16] it was 11.6%; in [17], -82.9% (active); in assay [18], -90.5% (active). For the same compound, the growth in assay [19] is -85.3% (active); in assay [20] it was -65.9% (active).

In the case of `CCN1CCN(c2cc(C)nc(N(CCCNc3ccnc4cc(Cl)ccc34)Cc3ccc4c(c3)OCO4)n2)CC1`, the growth in assay [1] was 36.8%; in [2] it was 50.7%; in [3], 5.48% (active); in assay [4] it was -38.8% (active); in assay [5], 7.01% (active); in [6], -24.9% (active). For the same compound, the growth in [7] is -24.5% (active); in assay [8], 11.5%; in [9] it was -80.2% (active); in assay [10], -82.6% (active); in assay [11], 20.1%; in assay [12], -30.4% (active). In addition, the growth in assay [13] is -82.2% (active); in [14], -29.5% (active); in assay [15], -59% (active); in assay [16], -0.704% (active); in assay [17], -70% (active); in assay [18], -88.6% (active). In addition, the growth in assay [20] was -82.2% (active).

On to `Clc1ccc2c(NCCNc3nc(N4CCCC4)nc4ccccc34)ccnc2c1`, for which the growth in assay [1] is 11.4%; in assay [2], -31.2% (active); in assay [3], -7.37% (active); in assay [4] it was -47.2% (active); in assay [5], -23.6% (active); in [6], -1.92% (active). Moreover, the growth in assay [7] is -48% (active); in [8], -4.72% (active); in [9], -77.4% (active); in assay [10], -81.4% (active); in [11], 5.1% (active); in [12], -24.9% (active). Also, the growth in [13] is -69.6% (active); in assay [14], -60.7% (active); in assay [15], -56.9% (active); in [16], 16.2%; in [17], -73.1% (active); in assay [18], -92.6% (active). For the same compound, the growth in [20] is -71.5% (active).

Take `C/C=C/C=N/NC(=S)Nc1ccccc1`: the growth was 90.7% in [1]; 95.8% in assay [2]; 90.6% in assay [3]; 86% in [4]; 112% in assay [5]; 93% in assay [6]. Also, the growth was 82.7% in assay [7]; 79.4% in assay [8]; 106% in assay [9]; 101% in [10]; 104% in assay [11]; 88.9% in [12]. Further, the growth in assay [13] is 96.5%; in assay [14] it was 89.9%; in assay [15], 119%; in assay [16] it was 100%; in assay [17] it was 98.9%; in assay [18] it was 89.5%. Further, the growth was 81.1% in assay [19] and 96.5% in assay [20].

On to `CC(=O)c1cnc2ccc(-c3cc(Cl)c(O)c(Cl)c3)nc2c1NC1CCC(CN(C)C)CC1` (configuration not stated), for which the growth was -54.3% [2.5 µM] (active) in [1]; -16.3% [2.5 µM] (active) in assay [2]; -37.7% [2.5 µM] (active) in assay [3]; -34.4% [2.5 µM] (active) in assay [4]; -51.8% [2.5 µM] (active) in assay [5]; -20.3% [2.5 µM] (active) in assay [6]. Also, the growth in assay [7] was -75.5% [2.5 µM] (active); in assay [8] it was -8.85% [2.5 µM] (active); in assay [9] it was -48.3% [2.5 µM] (active); in assay [10] it was -94.2% [2.5 µM] (active); in [11], -5.67% [2.5 µM] (active); in assay [12], 6.35% [2.5 µM] (active). For the same compound, the growth in assay [13] was -75.7% [2.5 µM] (active); in [14] it was -7.07% [2.5 µM] (active); in assay [15] it was -75.1% [2.5 µM] (active); in [16] it was -24.1% [2.5 µM] (active); in [17] it was -19.2% [2.5 µM] (active); in [18], -89% [2.5 µM] (active). Besides, the growth in assay [19] was -26.4% [2.5 µM] (active); in assay [20], -58.4% [2.5 µM] (active).
